Results published in PubChem BioAssay (NCI).
The panel holds about 79,000 compounds, 15% with a hit somewhere; the sample as a whole holds those more often. Active and inactive are the calls of the source. Rule as the data show it: active = growth inhibition above about 70%; inactive = the rest.

Key:
[1] = NCI Yeast Anticancer Drug Screen. Data for the rad52 strain (AID 147);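 also: 0% = growth of vehicle-treated control cultures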; details: S. cerevisiae rad52 mutant growth inhibition, hits give high values
How it was run: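 Inhibition of yeast growth, referenced to vehicle controls, was the measured output for a strain with defective DNA damage repair.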

[2] = NCI Yeast Anticancer Drug Screen. Data for the wt1 strain (AID 149);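 also: 0% = growth of vehicle-treated wt1 cultures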; details: S. cerevisiae wt1 strain (SPY 50644) growth inhibition, hits give high values
How it was run: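 Yeast wt1 strain exposed to compounds; growth inhibition measured relative to vehicle-treated controls.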

[3] = NCI Yeast Anticancer Drug Screen. Data for the rad50EPP+ strain (AID 151);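 also: 0% = growth of vehicle-treated control cultures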; details: S. cerevisiae rad50 mutant strain, hits give high values
How it was run: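 Genetically defined yeast (rad50EPP+, DNA damage repair alteration) is grown with compound, and inhibition of growth is expressed relative to vehicle-treated controls.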

[4] = NCI Yeast Anticancer Drug Screen. Data for the rad50 strain (AID 155);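 also: 0% = growth of vehicle-only cultures of the same strain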; details: S. cerevisiae rad50 strain growth inhibition, hits give high values
How it was run: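 Yeast carrying a defined DNA repair defect were exposed to test compounds, and growth was compared with vehicle-treated controls to give percent inhibition.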

[5] = NCI Yeast Anticancer Drug Screen. Data for the mec2-1 strain (AID 157); details: S. cerevisiae mec2-1 strain, hits give high values
How it was run: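 Each compound was tested on mec2-1 yeast, a strain altered in DNA damage repair or cell cycle control. Growth inhibition is reported relative to vehicle.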

[6] = NCI Yeast Anticancer Drug Screen. Data for the rad14 strain (AID 159);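 also: 0% = growth of vehicle-treated control cultures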; details: S. cerevisiae rad14 strain growth inhibition, hits give high values
How it was run: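 Yeast cells carrying a defined DNA-repair defect were exposed to compounds, and growth inhibition was calculated relative to vehicle-treated control cultures.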

[7] = NCI Yeast Anticancer Drug Screen. Data for the sgs1 mgt1 strain (AID 161);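 also: 0% = growth of cultures given vehicle only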; details: S. cerevisiae sgs1 mgt1 strain, hits give high values
How it was run: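 Test agents were incubated with a DNA-repair-mutant yeast strain. Growth was then read and compared against vehicle-treated controls.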

[8] = NCI Yeast Anticancer Drug Screen. Data for the CLN2oe strain (AID 163);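 also: 0% = growth of vehicle-only control cultures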; details: S. cerevisiae CLN2oe strain, hits give high values
How it was run: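 First, the altered yeast strain was treated with each compound; second, its growth was measured; finally, inhibition was derived by comparison with vehicle controls.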

[9] = NCI Yeast Anticancer Drug Screen. Data for the cln2 rad14 strain (AID 165);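 also: 0% = growth equal to vehicle treated cultures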; details: S. cerevisiae cln2 rad14 strain, hits give high values
How it was run: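 Test compounds were added to cln2 rad14 yeast cultures; inhibition of growth was then determined by comparison with vehicle treatment.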

[10] = NCI Yeast Anticancer Drug Screen. Data for the bub3 strain (AID 167); details: S. cerevisiae bub3 mutant strain, hits give high values
How it was run: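 Compounds were applied to a genetically altered yeast strain carrying a cell-cycle control defect. Growth inhibition was scored against vehicle-treated controls.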

[11] = NCI Yeast Anticancer Drug Screen. Data for the wt2 strain (AID 169);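 also: 0% = growth of vehicle-treated yeast cultures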; details: S. cerevisiae wt2 strain growth inhibition, hits give high values
How it was run: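 The panel's yeast strains carry defined changes in DNA repair or cell cycle genes. Each strain is grown with compound, and growth loss is scored relative to vehicle.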

[12] = NCI Yeast Anticancer Drug Screen. Data for the mlh1 strain (AID 171);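 also: 0% = growth of vehicle-treated control cultures of the same strain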; details: S. cerevisiae mlh1 strain growth inhibition, hits give high values
How it was run: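 Inhibition values reflect reduced yeast growth in the presence of compound, referenced to vehicle controls, using a strain chosen for its alteration in DNA repair or cell cycle control.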

[13] = NCI Yeast Anticancer Drug Screen. Data for the sgs1 strain (AID 173);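 also: 0% = growth of vehicle-only control cultures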; details: S. cerevisiae sgs1 mutant, hits give high values
How it was run: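 Vehicle-treated cultures served as reference for growth inhibition of a yeast strain altered in DNA damage repair or cell cycle control after compound exposure.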

[14] = NCI Yeast Anticancer Drug Screen. Data for the mlh1 rad18 strain (AID 175); details: S. cerevisiae mlh1 rad18 strain growth inhibition, hits give high values
How it was run: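 Inhibition values reflect reduced growth of mutant yeast versus vehicle-treated controls following compound exposure; the mutations affect DNA damage repair.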

[15] = NCI Yeast Anticancer Drug Screen. Data for the rad18 strain (AID 177); details: S. cerevisiae rad18 mutant growth inhibition, hits give high values
How it was run: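 Steps: expose repair-mutant yeast to compound; measure growth; express as inhibition relative to vehicle control.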

[16] = at 5.0 µM (retest, dose inferred, filed as 0.5)
[17] = at 50.0 µM (retest, dose inferred, filed as 5.0)

Measured: growth inhibition

O=C1C=CC(=O)N1c1ccc(Br)cc1Cl
active: [1]; at 1.2 µM 91% | [1]; at 3.7 µM 101% | [1]; at 11.0 µM 99% | [1]; at 33.0 µM 99% | [1]; at 100.0 µM 99% | [2]; at 1.2 µM 95% | [2]; at 3.7 µM 101% | [2]; at 11.0 µM 99% | [2]; at 33.0 µM 99% | [2]; at 100.0 µM 98% | [3]; at 1.2 µM 90% | [3]; at 3.7 µM 102% | [3]; at 11.0 µM 100% | [3]; at 33.0 µM 99% | [3]; at 100.0 µM 99% | [4]; at 1.2 µM 99% | [4]; at 3.7 µM 101% | [4]; at 11.0 µM 100% | [4]; at 33.0 µM 100% | [4]; at 50.0 µM 92.2% | [4]; at 100.0 µM 99% | [5]; at 1.2 µM 97% | [5]; at 3.7 µM 101% | [5]; at 11.0 µM 100% | [5]; at 33.0 µM 99% | [5]; at 50.0 µM 93.7% | [5]; at 100.0 µM 99% | [6]; at 1.2 µM 99% | [6]; at 3.7 µM 102% | [6]; at 11.0 µM 100% | [6]; at 33.0 µM 100% | [6]; at 100.0 µM 100% | [7]; [16] 101% | [7]; [17] 98% | [8]; at 3.7 µM 101% | [8]; at 11.0 µM 99% | [8]; at 33.0 µM 99% | [8]; at 100.0 µM 99% | [9]; [16] 73% | [9]; [17] 100% | [10]; at 1.2 µM 98% | [10]; at 3.7 µM 101% | [10]; [16] 101% | [10]; at 11.0 µM 99% | [10]; at 33.0 µM 100% | [10]; [17] 98% | [10]; at 100.0 µM 99% | [11]; at 1.2 µM 76% | [11]; at 3.7 µM 101% | [11]; at 11.0 µM 99% | [11]; at 33.0 µM 99% | [11]; at 100.0 µM 99% | [12]; at 1.2 µM 96% | [12]; at 3.7 µM 101% | [12]; at 11.0 µM 100% | [12]; at 33.0 µM 97% | [12]; at 100.0 µM 99% | [13]; at 1.2 µM 92% | [13]; at 3.7 µM 102% | [13]; at 11.0 µM 99% | [13]; at 33.0 µM 99% | [13]; at 100.0 µM 99% | [14]; at 50.0 µM 92.7% | [15]; at 1.2 µM 85% | [15]; at 3.7 µM 99% | [15]; at 11.0 µM 99% | [15]; at 33.0 µM 93% | [15]; at 100.0 µM 99%
inactive: [4]; [16] 15% | [4]; [17] 51% | [5]; [16] 44% | [5]; [17] 42% | [8]; at 1.2 µM 63% | [14]; [16] 22% | [14]; [17] 42%
